HCV inh – qHTS Assay for Inhibitors of Hepatitis C Virus (HCV); Potency, µM (highest dose often 41.8 µM), without a hit: top-dose activity change, negative = inhibition, most hits filed as inhibitors; Huh7.5.1 HCVcc-Cre infection, luciferase reporter, 44 h; hit rate 3.4% among 340,000
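Seed cells (1,000/well) for 4 h; treat with compound and infect with HCVcc-Cre, moi about 0.5. Incubate 44 h, then detect luciferase activity.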
AmpC detergent – qHTS Inhibitors of AmpC Beta-Lactamase (assay with detergent). P00811. AmpC hydrolysis of nitrocefin, absorbance 480 nm, 0.01% Triton. Potency, µM (top dose mostly 114 µM), for inactives: at the highest dose activity change, negative = inhibition, usual class: inhibitors. hit rate 0.041% among 370,000. AID 485294, 2010;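 also: 0% = no-compound wells and -100% = no-enzyme wells; nearly all actives have a fitted effect of over 25% in size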
Target sequence (P00811 whole entry, looked up): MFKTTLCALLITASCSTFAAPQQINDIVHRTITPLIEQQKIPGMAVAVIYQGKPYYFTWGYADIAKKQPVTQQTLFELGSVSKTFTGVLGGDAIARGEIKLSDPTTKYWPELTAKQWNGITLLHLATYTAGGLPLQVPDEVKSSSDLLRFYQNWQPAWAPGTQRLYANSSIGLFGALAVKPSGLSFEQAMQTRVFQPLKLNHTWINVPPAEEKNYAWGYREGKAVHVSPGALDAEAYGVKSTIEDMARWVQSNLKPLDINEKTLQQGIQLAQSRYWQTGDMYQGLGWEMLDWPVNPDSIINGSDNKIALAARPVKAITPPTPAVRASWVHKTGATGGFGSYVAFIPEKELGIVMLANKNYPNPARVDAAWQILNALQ
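AmpC (5.3 nM in the dispensed reagent) in 20 mM phosphate pH 7.0 with 0.01% (detergent screen) or 0.0001% Triton X-100 was preincubated with compounds for 15 min at room temperature. Nitrocefin was then added from an 800 uM solution, and hydrolysis was followed at 480 nm.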
AMA1-RON2 inh – qHTS for Inhibitors of AMA1-RON; Towards Development of Antimalarial Drug Lead: Primary Screen | Plasmodium falciparum AMA1 (3D7) - RON2 peptide interaction | Potency, µM (top dose mostly 58.2 µM), inactives show at the highest dose activity change, negative = inhibition, usual class: inhibitors | AlphaScreen AMA1-biotinylated RON2 peptide binding | hit rate 0.2% among 360,000;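 also: 0% = vehicle wells and -100% = peptide control; nearly all actives have a fitted effect of over 45% in size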
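AMA1 (3D7) with his tag at 25 nM final met compounds first, then biotinylated RON2 peptide at 25 nM; detection used donor plus acceptor beads, 10 µg/mL apiece, read by AlphaScreen after 30 min at room temperature.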
AmpC no deterg – qHTS Inhibitors of AmpC Beta-Lactamase (assay without detergent). P00811. AID 485341, 2010. hit rate 0.52% among 330,000. Potency, µM (highest dose often 57.1 µM), for inactives: at the highest dose activity change, negative = inhibition, usual class: inhibitors. AmpC nitrocefin hydrolysis, absorbance 480 nm, 0.0001% Triton;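 also: plate controls were no compound for no effect and no enzyme for full effect; nearly all actives have a fitted effect of over 20% in size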
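20 mM phosphate pH 7.0 + 0.01% (detergent screen) or 0.0001% Triton X-100; 5.3 nM AmpC reagent; cpd preinc 15 min RT; nitrocefin (800 uM stock) to start; A480 q20 s × 4 min; Activity was normalised to no-enzyme and no-compound control wells.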
Pf growth 48h – Primary qHTS for delayed death inhibitors of the malarial parasite plastid, 48 hour incubation. P. falciparum luciferase growth in erythrocytes, 48 h. Potency, µM (series often up to 28.7 µM), for the others: top-dose activity change, negative = inhibition, most hits filed as inhibitors. hit rate 5.9% among 310,000. AID 504832, 2011
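Erythrocytes infected with P. falciparum carrying an integrated firefly luciferase reporter (2% hematocrit, 0.1% parasitemia final) were exposed to compounds in RPMI 1640 with 0.5% Albumax at 37 C, 5% CO2. Growth inhibition was scored as reduced luminescence.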
Pf growth 96h – Primary qHTS for delayed death inhibitors of the malarial parasite plastid, 96 hour incubation; P. falciparum luciferase reporter growth, 96 h; hit rate 6.9% among 320,000; Potency, µM (doses to about 28.7 µM), without a hit: at the top dose activity change, negative = inhibition, hits mostly inhibitors
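Delayed-death screen, second-generation endpoint: infected erythrocytes, 2% hematocrit, 0.05% parasitemia final; 96 hours at 37 C, 5% CO2; luciferase detection reagent; luminescence decrease equals reduced growth.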
An asterisk follows results filed as active; ? = inconclusive; / = no result shown; [ ] = dose if it differs, or a comment. An excerpt weighted towards active compounds, which were near 11% of everything screened. Calls follow the shape of the dose curve; as a rule, active = well fitted curve in the direction sought with a large enough effect; inconclusive = small, poorly fitted or top-dose-only effect, or another doubt; inactive = no such curve, though single readings can be large; an effect the other way counts as inactive or inconclusive. Unless noted, % is scaled to controls: 0 for no effect and ±100 for the full control effect; potency is read from the fitted curve at half-maximal effect.

SMILES | HCV inh | AmpC detergent | AMA1-RON2 inh | AmpC no deterg | Pf growth 48h | Pf growth 96h
COc1ccc(C)cc1NC(=O)Cc1ccc(NC(=O)N2CCCCc3ccccc32)cc1 | / | -7.2% | / | / | / | /
COc1ccc(NC(=O)c2nnn(Cc3nc(-c4cc(OC)c(OC)c(OC)c4)oc3C)c2C)cc1Cl | / | 1.5% | / | / | / | /
CC(C)[C@H](NC(=O)OCc1ccccc1)C(=O)NC(C=O)Cc1ccccc1 (some centres undefined) | 2.7% | ? | 0.6% | 1.3% | 1.31µM* | 3.7µM*
COc1ccc(Cn2c(-c3ccc(C)cc3)nc3c(c(=O)c4ccccc4n3C)c2=O)cc1 | ? | -3.2% | -5.5% | -7.0% | 13.1µM* | ?
COc1cccc(-n2ccnc2SCC(=O)Nc2nc3ccc(C)cc3s2)c1 | / | 12.1% | / | / | / | /
Cc1ccc(NC(=O)Cn2c(=O)n(Cc3nc(C)no3)c(=O)c3cc4c(cc32)OCO4)cc1 | / | 17.7% | / | / | / | /
CCSc1ccc2c(c1)N(CCCN1CCN(C)CC1)c1ccccc1S2 | ? | -10.6% | ? | 213.0% | 9.28µM* | ?
O=C1CC(=C2c3ccccc3-c3ccccc32)C(=O)N1CCCCN1CCN(c2ccccc2)CC1 | ? | 1.4% | ? | 51.9% | 4.15µM* | 6.57µM*
Oc1ccc(Cl)cc1C1=Nc2ccccc2N=C(c2cccc(Br)c2)C1 | / | -0.2% | / | / | / | /
Cc1nn(C)c2c1c(C(F)(F)F)cc(=O)n2C(C)C(=O)NCCc1ccccc1 (centres undefined) | / | 1.7% | / | / | / | /
Cc1cc(C)c(NC(=O)c2cc(C)nc3c2c(C)nn3-c2cccc(F)c2)c(C)c1 | / | 12.9% | / | / | / | /
CC(NC=C1C(=O)OC(C)(C)OC1=O)C(=O)O (centres undefined) | 14.2% | -6.6% | 85.8% | -5.3% | 22.6% | 9.28µM*
COc1ccc(-n2c(O)c(/C=N/NS(=O)(=O)c3ccc(C)c([N+](=O)[O-])c3)c3ccccc3c2=O)cc1OC | 1.1% | -0.1% | 28.2% | 50.5% | ? | 11.7µM*
COc1ccc(OC)c(Nc2nc(NCCCN(C)C)nc(N)c2[N+](=O)[O-])c1 | -16.9% | -3.8% | 0.0% | 27.7% | 13.1µM* | 11.7µM*
CC1CCN(S(=O)(=O)c2cn(CC(=O)Nc3ccc(C#N)cc3)cn2)CC1 | -1.4% | -4.2% | -0.5% | -12.1% | 7.1% | ?
C[n+]1cccc2c(Br)ccc([O-])c21 | 8.4% | -5.3% | -22.0% | 2.9% | ? | 2.33µM*
COc1ccccc1-c1noc(-c2ccc(N3CCC(C)CC3)c([N+](=O)[O-])c2)n1 | / | -5.6% | / | / | / | /
O=C1NC(=O)C(CCc2ccncc2)(CCc2ccncc2)C(=O)N1CCc1ccccc1 | 3.6% | -7.6% | -3.6% | 48.2% | ? | 2.94µM*
OC(C1=CC(=Cc2ccncc2)c2ccccc21)c1ccncc1 (centres undefined) | 11.2µM* | / | -15.6% | / | / | /
O=C(COC(=O)c1ccccc1O)NCCc1c[nH]c2ccccc12 | 2.0% | / | -12.1%[11.6 µM] | -16.9% | / | /
CCN1C(=O)[C@H]2[C@@H](c3ccc(-c4ccc(Cl)c(Cl)c4)cc3)N[C@@](Cc3ccccc3)(C(=O)OC)[C@H]2C1=O | ? | -12.4% | 3.2% | -7.3% | ? | ?
Cc1ccc(-n2c(=O)c3c(cnn3C)n(CC(=O)Nc3ccc(C)cc3C)c2=O)cc1 | / | 11.3% | / | / | / | /
CCn1c(=O)c2cc(C(=O)N3CCN(c4cccc(OC)c4)CC3)sc2c2ccccc21 | / | 9.4% | / | / | / | /
Cc1ccc(NC(=O)c2cc([N+](=O)[O-])ccc2NCc2cccnc2)cc1Cl | ? | 0.5% | -6.6% | -9.8% | 5.86µM* | 2.08µM*
CCOc1ccc(C(c2c(O)cc(C)n(CCOC)c2=O)N2CCN(c3ccc(F)cc3)CC2)cc1 (centres undefined) | / | -2.5% | / | / | / | /
CCN(CC)CC(=O)c1c[nH]c2ccc(C)cc12 | -13.5% | ? | -1.8% | -30.5% | ? | 50.0%
COc1ccccc1Nc1nc(NCCO)nc(N)c1[N+](=O)[O-] | -77.5% | 1.3% | -18.9% | -24.9% | ? | ?
Cc1ccccc1OCC(O)CN(Cc1ccccc1O)C1CCCCC1 (centres undefined) | -9.3% | 3.1% | -5.2% | -26.7% | 0.233µM* | 0.185µM*
